Laboratory results from PubChem BioAssay.

Experiment: probe aNOTCH3 binding on compound microarray – biochemical, small-molecule microarray, 635/667 nm fluorescence, primary screen (AID 1120);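 also: probe is a biotin-tagged antibody raised against NOTCH3 rather than NOTCH3 protein; score merges spot fluorescence near 667 nm with spot signal to noise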
Details: higher = more signal

SMILES	composite z-score
CCCNC(=O)OC[C@H]1O[C@H](CCON=CC[C@@H]2C=C[C@H](OC(C)=O)[C@@H](COC(C)=O)O2)C=C[C@@H]1Oc1ccc(OC)cc1	0.0131
O[C@@H](Cc1ccccc1)[C@H]1C2C=CCCC(c3ccccc3)=C2CN1Cc1cccc(Cl)c1 (stereo partly specified)	-0.027
CCCC[C@@H]1C[C@H]1[C@@H](NS(=O)(=O)c1cccc2cccnc12)c1ccc(-c2ccccc2)cc1	0.106
O=C1C2=CC[C@H]3C(=O)N(Cc4ccc5c(c4)OCO5)C(=O)[C@H]3[C@H]2[C@H](O)[C@@H]2O[C@H]12	-0.0229
CCOC(=O)[C@H](CC(C)C)NC(=O)CCC1CC(OC(=O)NCCc2ccc(F)cc2)CC2(CCCC(COC(=O)NCc3ccccc3)O2)O1 (stereo partly specified)	0.257
CCCNC(=O)[C@@H]1c2ccccc2C(=O)N(Cc2ccccc2Cl)[C@H]1c1ccc(CO)cc1	-0.0794
CO[C@@H]1COC(=O)CC=C[C@@H](C)COC(=O)[C@H](COCc2ccccc2)NC(=O)CC=C[C@H]1C	-0.111
C=COC[C@H]1CN2[C@@H](CC[C@@H](C)[C@@H]2c2ccc(Br)cc2)C(=O)O1	0.0999
COC(=O)[C@H](C)NC(=O)CCC1CC(OC(=O)NCCc2ccc(F)cc2)CC2(CCCC(COC(=O)NCCc3ccc(Cl)cc3)O2)O1 (stereo partly specified)	0.0573
COCCCNC(=O)[C@@]1(Sc2ccc(C)cc2)CC(=O)N(Cc2ccccc2)[C@@H]1c1ccc(CO)cc1I	-0.178
Cc1ccc(S(=O)(=O)N[C@@H]2COC(=O)[C@H](C)COC(=O)CC=C[C@H]2C)cc1	-0.224
C=CC[C@]1(C(=O)NCc2ccccc2)N=C(c2ccc(OCCCO)cc2)O[C@H]1c1ccccc1	0.0488
CCOc1ccc(N2C(=O)/C(=C/C=C/c3ccccc3OC)S(=O)(=O)C2c2cccc([N+](=O)[O-])c2)cc1 (stereo unspecified)	0.0762
CO[C@H]([C@@H](C)[C@H](OC)c1ccccc1)[C@H](C)[C@@H](OC)[C@H](C)C(C)=O	-0.13
CC(=O)O[C@H]1C2=C(C(=O)[C@@H]3O[C@@H]31)[C@H]1C(C)O[C@@H]2[C@@]23C(=O)[C@@H]4O[C@@H]4[C@@H](O)C2=CO[C@H](C)[C@@H]13 (stereo partly specified)	0.0026
CC(C)=NOCc1ccc(-c2cc(-c3ccccc3)no2)cc1	-0.0984
C=CCC(OC(C)=O)[C@@H]1[C@@H](N(Cc2cc3ccccc3o2)C(=O)Cc2ccc(F)cc2)c2cc(OCCCO)ccc2N1C(=O)Cc1ccc(OC)cc1 (stereo partly specified)	-0.0932
CCN1C(=O)[C@H]2[C@H]3[C@H](O)C=CC(=O)[C@@H]3CC[C@H]2C1=O	0.0519

SMILES	composite z-score
CC(C)OC(=O)C=C1C[C@@H](c2ccc(C#N)cc2)O[C@@H](c2ccc(C#N)cc2)O1	0.725
NC(=O)NCC#Cc1ccc2c(c1)[C@]1(C(=O)N2)[C@H](c2ccc(O)cc2)N2[C@H](c3ccccc3)[C@H](c3ccccc3)OC(=O)[C@H]2[C@@H]1C(=O)N1CCCCCCC1	0.976
Cc1cc2c(nc1C)CCCN2CC(O)CN1CCN(C)CC1 (stereo unspecified)	-0.0636
C[C@@H]1C=CCC(=O)OC[C@H](C)C(=O)N[C@@H](C)C(=O)OC1	-0.0647
COc1ccc([Si](C)(C)[C@@H]2[C@@H](CCO)O[C@]3(C(=O)N(Cc4ccc(NC(C)=O)cc4)c4ccccc43)[C@H]2C)cc1	0.217
COc1ccc([Si](C)(C)[C@H]2[C@H](CC(=O)N3CCC[C@H]3CO)O[C@@]3(C(=O)N(Cc4cccc(N5C(=O)COc6ccccc65)c4)c4ccccc43)[C@@H]2C)cc1	0.0293
C[C@@H](c1ccccc1)N1C(=O)[C@H]2[C@H]3[C@H](O)C=CC(=O)[C@@H]3CC[C@H]2C1=O	-0.0932
C=C(COC)/C(=C/C[C@H](OC(=O)c1ccncc1)c1ccc(CO)o1)c1cc(C(=O)OC)ccc1OC	0.0222
COC(=O)CC=C[C@H](C)[C@H](CO)NS(=O)(=O)c1ccc(C)cc1	0.0522
C#CCCCON=C1C[C@@H](O)[C@@H](O)[C@@H]2[C@@H]3C(=O)N(c4cccc(Oc5ccccc5)c4)C(=O)[C@@H]3CC[C@@H]12	-0.0311
CC(C)(C)OC(=O)CC[C@]1(C(N)=O)COC(c2ccc(OCCCO)cc2)=N1	0.324
CC[C@@H](c1ccccc1)n1c(=O)n2n(c1=O)[C@H]1[C@H](O)[C@@H]3O[C@@H]3C(=NOCC=C(C)CCC=C(C)C)[C@H]1CC2	0.192
COc1ccc(O[C@H]2C=C[C@@H](c3ccccc3)O[C@@H]2COC(=O)CCC(C)=NOC(C)CN2CCCCc3nc(C)c(C)cc32)cc1 (stereo partly specified)	-0.0918
CC=CC1=C(CO)[C@H](O)[C@H]2O[C@H]2[C@H]1O	-0.113
CC(=O)OC[C@H]1O[C@@H](ON=C[C@@H](C)[C@H](OCc2ccccc2)C(C)C)[C@H](OC(C)=O)[C@@H](OC(C)=O)[C@@H]1OC(C)=O	-0.0672
CC(C)[C@@H](OCc1ccccc1)[C@H](C)C=NOC[C@@H](C)[C@H](OCc1ccccc1)C(C)C	-0.0111
[N-]=[N+]=NCc1ccccc1[C@@H]1OC(c2ccc(OCCCO)cc2)=N[C@]1(Cc1ccccc1)C(=O)N1CCOCC1	0.387
CCCC=C(CCC)[C@@H](NC(=O)c1ccc(-c2ccccc2)cc1)c1ccc(C(=O)OC)cc1	0.197
